Records with an inconclusive call do not appear. Activity calls are given as the source filed them. The calls were made as follows: active = hit-call score of the fitted dose curve at least 0.9, where 1 is the maximum; inconclusive = response in the unintended direction; inactive = score below 0.9.
molecular target: rat Adrenergic Receptor, Alpha 2 (Adra2), Non-selective Binding, Adra2a (gene 25083) (UniProt P22909); experiment: NVS_GPCR_rAdra2_NonSelective: NovaScreen (NVS) G Protein-Coupled Receptor Assay for rat Adrenergic Receptor, Alpha 2 (Adra2), Non-selective Binding (AID 2283299)
Sequence (P22909 whole entry, looked up): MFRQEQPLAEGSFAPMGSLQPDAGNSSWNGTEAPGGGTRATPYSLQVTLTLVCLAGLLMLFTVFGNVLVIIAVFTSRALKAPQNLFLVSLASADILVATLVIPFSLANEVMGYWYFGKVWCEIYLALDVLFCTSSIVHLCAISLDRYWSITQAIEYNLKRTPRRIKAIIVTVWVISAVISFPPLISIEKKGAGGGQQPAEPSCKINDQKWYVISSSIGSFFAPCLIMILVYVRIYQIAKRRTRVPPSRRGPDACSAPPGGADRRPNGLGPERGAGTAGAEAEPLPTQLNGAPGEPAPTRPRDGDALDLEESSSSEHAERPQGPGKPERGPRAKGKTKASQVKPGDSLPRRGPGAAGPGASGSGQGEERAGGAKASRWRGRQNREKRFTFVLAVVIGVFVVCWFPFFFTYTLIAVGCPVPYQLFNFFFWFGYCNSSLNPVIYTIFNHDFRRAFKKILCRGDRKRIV
Method: NVS_GPCR_rAdra2_NonSelective is a biochemical, single-readout assay that uses extracted gene-proteins from Rat cortical membranes in a tissue-based cell-free assay. Measurements were taken 1.25 hours after chemical dosing in a 48-well plate.NVS_GPCR_rAdra2_NonSelective is one of one assay component(s) measured or calculated from the NVS_GPCR_rAdra2_NonSelective assay. It is designed to make measurements of radioligand binding, a form of binding reporter, as detected with scintillation counting signals by Filter-based radiodetection technology.Data from the assay component NVS_GPCR_rAdra2_NonSelective was analyzed into 1 assay endpoint. This assay endpoint, NVS_GPCR_rAdra2_NonSelective, was analyzed in the positive analysis fitting direction relative to DMSO as the negative control and baseline of activity. Using a type of binding reporter, loss-of-signal activity can be used to understand changes in the binding as they relate to the gene Adra2a. Furthermore, this assay endpoint can be referred to as a primary readout, because the performed assay has only produced 1 assay endpoint. To generalize the intended target to other relatable targets, this assay endpoint is annotated to the gpcr intended target family, where the subfamily is rhodopsin-like receptor.
Binding assays used specific radioligands (tritiated, iodinated) with non-radioactive competitive displacement ligands in agonist or antagonist protocols (as indicated) and various reference compounds and inhibitors to titrate specific binding to receptors and transporters. Most enzyme assays (CYPs, kinases, phosphatases, proteases, HDACs) used recombinant protein and specific substrates (fluorescence mostly, some colorimetric and radioactive) and inhibitors, followed by a biochemical separation of substrate and product. All assays for the biochemical HTS were initially run in duplicate at a single concentration (10 uM for CYP450 assays and 25 uM for all others). […] Each assay was run with positive and negative controls, and concurrent controls on every plate. The follow-up (secondary) screen tested active chemical-pairs in concentration series, as well as a few additional assays not tested in the primary screen, some selected negative inactives, and several cases re-run in the concentration series for confirmatory purposes.

Row | Compound | AC50
1 | COc1ccc2cc(S(=O)(=O)N[C@H](CC(=O)N[C@H](Cc3ccc(CN4[C@H](C)CCC[C@@H]4C)cc3)C(=O)N(C)C(C)C)c3ccc4c(c3)OCO4)ccc2c1 | 23.9 µM (active)
2 | COc1cccc([C@H](O)C2CCN(CCc3ccc(F)cc3)CC2)c1OC | 1.58 µM (active)
3 | CC/C(=C(/CC)c1ccc(O)cc1)c1ccc(O)cc1 | 36.3 µM (active)
4 | CCN(CC)C(=O)c1cc(S(=O)(=O)Cc2ccccc2)c(N2CCC(c3ccccc3)CC2)cc1N(CC)CCN(C)C | 15.2 µM (active)
5 | CCCCCCCCCCCC[N+](C)(C)C | 19.1 µM (active)
6 | CN(C)c1ccc(C(=C2C=CC(=[N+](C)C)C=C2)c2ccc(N(C)C)cc2)cc1 | 1.15 µM (active)
7 | CCOC(=O)O[C@H](C)OC(=O)c1ccc2c(c1)cc(C(=O)NC1CCN(C(C)C)CC1)n2Cc1cc(-c2ccc(Cl)s2)on1 | 5.66 µM (active)
8 | NCc1cccc(C2CCN(C(=O)c3ccc(C#Cc4ccccc4F)o3)CC2)c1 | 14.4 µM (active)
9 | O=c1[nH]sc2ccccc12 | 1.55 µM (active)
10 | Clc1cc(Cl)c2c(c1)N=C1CCCCCN1C2 | 1.57 µM (active)
11 | CCN(Cc1cccnc1)C(=O)c1cccc(Cl)c1[C@]1(C)C(=O)N(Cc2ccc(OC)cc2OC)c2ccc(Cl)cc21 | 6.92 µM (active)

Source: PubChem BioAssay (EPA / NIEHS)
